A number with no mark means an inactive call. Records with an inconclusive call do not appear. Activity calls are given as the source filed them. Unless noted, calls follow the shape of the dose curve; as a rule, active = well fitted curve in the direction sought with a large enough effect in the repeat runs; inconclusive = weak or mixed curves; inactive = no such curve, though single readings can be large; an effect the other way counts as inactive or inconclusive.

The target in test [1] is Estrogen receptor beta (Homo sapiens) (UniProt Q92731). The test is described as follows: qHTS assay to identify small molecule agonists of the estrogen receptor beta (ER-beta) signaling pathway (AID 1259377; active = well fitted activation curve with a large enough effect in the signal ratio in the repeat runs, not every such curve was filed as active; the % refers to the signal ratio). The gist of the method: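 Read-out: beta-lactamase FRET fluorescence. Cell line: ER-beta-UAS-bla HEK293T in 2% charcoal-stripped FBS. Exposure: 16 hr at 37C. Substrate step: 2 h at room temperature.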

Test [2] has the same target. The test is described as follows: qHTS assay to identify small molecule antagonists of the estrogen receptor beta (ER-beta) signaling pathway (AID 1259378; active = well fitted inhibition curve with a large enough effect in the signal ratio in the repeat runs, not every such curve was filed as active; the % refers to the signal ratio; also: potency is read from the fitted curve at half-maximal effect). In short, it runs like this:
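Antagonist mode: compounds added to beta-lactamase reporter HEK293T ER-beta-UAS cells stimulated with E2 (1nM final), 16 hr at 37C. LiveBLAzer B/G FRET substrate, 2 hours room temperature, fluorescence read-out.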

A short description of test [3]: qHTS assay to identify small molecule agonists of the androgen receptor (AR) signaling pathway in the presence of an antagonist - cell viability counter screen (AID 1259379). Also: nearly all actives have a fitted effect of over 25% in size. Also: potency is read from the fitted curve at half-maximal effect. In short, it runs like this: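 MDA-kb2 cells (MMTV-luciferase, AR/GR), 3,000/well, 5 h attachment, then 3.0 µM nilutamide (final) and compounds at 15 concentrations. Viability by CellTiter-Fluor fluorescence after 16 h at 37 °C, 0% CO2, in the reporter wells.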

A short description of test [4]: qHTS assay to identify small molecule agonists of the estrogen receptor beta (ER-beta) signaling pathway - cell viability counter screen (AID 1259380). Also: nearly all actives have a fitted effect of over 30% in size. Also: potency is read from the fitted curve at half-maximal effect. The gist of the method: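 ER-beta-UAS-bla HEK293T cells in medium with 2% charcoal-stripped FBS, pre-incubated 6 hr, then treated 16 hr at 37C. Cytotoxicity read in the same wells by CellTiter-Glo luminescence after 30 min at room temperature.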

For test [5], the target named is Androgen receptor (Homo sapiens) (UniProt P10275). The test is described as follows: qHTS assay to identify small molecule agonists of the androgen receptor (AR) signaling pathway in the presence of an antagonist (AID 1259381; calls by dose curve; also: nearly all actives have a fitted effect of over 15% in size). The gist of the method:
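MDA-kb2 cells carrying MMTV-luciferase (AR/GR responsive), 3,000 cells/well, co-treated with 3.0 uM nilutamide final. Compounds at 15 concentrations, 16 hr at 37C without CO2. Luciferase luminescence read after 30 min with ONE-Glo.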

Test [6] in a line: qHTS assay to identify small molecule antagonists of the estrogen receptor beta (ER-beta) signaling pathway - cell viability counter screen (AID 1259382). Also: nearly all actives have a fitted effect of over 55% in size. Also: potency is read from the fitted curve at half-maximal effect. The gist of the method:
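ER-beta-UAS-bla HEK293T cells in 2% charcoal-stripped FBS medium, treated with compound plus 1 nM 17-beta-estradiol for 16 h at 37C. Viability read by CellTiter-Glo luminescence after 30 min at room temperature in the same wells.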

A short description of test [7]: qHTS assay to identify small molecule agonists or antagonists of the thyroid stimulating hormone receptor (TSHR) signaling pathway - wild type cell line counter screen (AID 1259384; calls by dose curve). In short, it runs like this: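 Counter screen in untransfected Hek293: compounds (15-point titration, triplicate) plus phosphodiesterase inhibitor Ro20-1724 added after 18 h plating; 30 min RT. Intracellular cAMP via competitive d2/cryptate immunoassay, 1 h incubation.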

For test [8], the target named is Thyrotropin receptor (Homo sapiens) (UniProt P16473). The test is described as follows: qHTS assay to identify small molecule antagonists of the thyroid stimulating hormone receptor (TSHR) signaling pathway (AID 1259385; calls by dose curve; also: nearly all actives have a fitted effect of over 20% in size). In short, it runs like this:
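Antagonist mode: compound-treated TSHR-expressing HEK293 cells were stimulated with 1.5 ng/mL TSH (final) in presence of Ro20-1724 for 30 min at RT. HTRF cAMP detection after 1 h; each compound tested at 15 concentrations, triplicate.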

For test [9], the target named is Progesterone receptor (Homo sapiens) (UniProt P06401). The test is described as follows: qHTS assay to identify small molecule agonists of the progesterone receptor (PR) signaling pathway (AID 1346784; calls by dose curve; also: nearly all actives have a fitted effect of over 30% in size). In short, it runs like this:
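Compounds were tested for PR agonism in HEK 293T cells bearing a beta-lactamase gene under UAS control. Treatment lasted 16 hr at 37C; signal came from fluorescence of a FRET substrate.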

Test [10] is described as follows: qHTS assay to identify small molecule antagonists of the progesterone receptor (PR) signaling pathway - cell viability counter screen (AID 1346798). Also: nearly all actives have a fitted effect of over 50% in size. Also: potency is read from the fitted curve at half-maximal effect. In short, it runs like this: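 Following a 4 hr attachment, PR-UAS-bla HEK293T cells in charcoal-stripped FBS medium were exposed to compounds with R5020 for 16 hr; CellTiter-Glo was added and luminescence read after 30 min at room temperature.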

Test [11] can be described thus: qHTS assay to identify small molecule agonists of the progesterone receptor (PR) signaling pathway - cell viability counter screen (AID 1346799; calls by dose curve; also: nearly all actives have a fitted effect of over 45% in size; also: potency is read from the fitted curve at half-maximal effect). In short, it runs like this: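 Here, 3,000 PR-UAS-bla HEK293T cells per well were treated with compounds for 16 hr after a 6 hr preincubation at 37C and 5% CO2; cell viability is the CellTiter-Glo luminescence signal.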

Test [12] can be described thus: qHTS assay to identify small molecule antagonists of the TGF-beta/Smad signaling pathway - cell viability counter screen (AID 1346824). Also: nearly all actives have a fitted effect of over 50% in size. In short, it runs like this: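 Cytotoxicity counter-screen run in the same wells as the beta-lactamase Smad reporter read: CellTiter-Glo luminescence after 30 min at room temperature. HEK 293T SBE-bla cells had 5 hr compound exposure at 37 C with TGF-beta1 (0.25 ng/mL stock).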

A short description of test [13]: qHTS assay to identify small molecule agonists of the TGF-beta/Smad signaling pathway - cell viability counter screen (AID 1346829). Also: top concentration of the series differs between compounds; nearly all actives have a fitted effect of over 45% in size. In short, it runs like this: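 Tox21 qHTS format: SBE-bla HEK 293T cells treated with DMSO-dissolved compounds for 5 hr; CellTiter-Glo luminescence after 30 min at room temperature.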
Test [14] in a line: qHTS assay to identify small molecule agonists of the TGF-beta/Smad signaling pathway (AID 1346859; active = well fitted activation curve with a large enough effect in the signal ratio in the repeat runs, not every such curve was filed as active; the % refers to the signal ratio; also: series mostly up to about 77 µM). The gist of the method:
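Each well held 4,000 SBE-bla HEK 293T cells incubated overnight before compound addition; 5 hr later the cleavable FRET substrate went on for 2 hr at room temperature, and fluorescence was read at two emissions.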

Test [15] is described as follows: Human pregnane X receptor (PXR) small molecule agonists, qHTS cell viability counter screen (AID 1346977). Also: nearly all actives have a fitted effect of over 50% in size. Also: potency is read from the fitted curve at half-maximal effect. In short, it runs like this:
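Tox21 qHTS format; PXR-Luc HepG2, 2,000/well, charcoal-stripped FBS 5%. Cpd exposure 24hr. Read: CellTiter-Fluor fluorescence, multiplexed with luciferase.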

Test [16] concerns the target Estrogen receptor (Homo sapiens) (UniProt P03372). The test is described as follows: qHTS assay to identify small molecule agonists of the estrogen receptor alpha (ER-alpha) signaling pathway in the presence of an antagonist (AID 1259383; calls by dose curve; also: top concentration of the series differs between compounds; nearly all actives have a fitted effect of over 15% in size). In short, it runs like this:
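VM7Luc4E2 cells express endogenous full-length ER-alpha with an ERE-luciferase reporter and were hormone-deprived for 5 days. Compounds at 15 concentrations were added with 10.0nM ICI-182,780 for 22hr at 37C. Luminescence was read with ONE-Glo.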

A short description of test [17]: qHTS assay to identify small molecule agonists of the estrogen receptor alpha (ER-alpha) signaling pathway in the presence of an antagonist - cell viability counter screen (AID 1259386).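 Also: series mostly up to about 92 µM; cells exposed to compounds for 22 h at 37 °C before the viability read; nearly all actives have a fitted effect of over 30% in size.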 The gist of the method: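 Cell viability in VM7Luc4E2 cells (endogenous full-length ER-alpha) measured by CellTiter-Fluor fluorescence in the same wells as the luciferase screen. Cells pre-cultured 5 days in charcoal-stripped serum, then treated 22 h with compounds at 15 concentrations plus 10.0nM ICI-182,780.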

In test [18] the target is Progesterone receptor (Homo sapiens) (UniProt P06401). The test is described as follows: qHTS assay to identify small molecule antagonists of the progesterone receptor (PR) signaling pathway (AID 1346795; active = well fitted inhibition curve with a large enough effect in the signal ratio in the repeat runs, not every such curve was filed as active; the % refers to the signal ratio; also: potency is read from the fitted curve at half-maximal effect). In short, it runs like this:
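In HEK293T cells bearing the PR-UAS-bla reporter, compound effects on promegestone-driven (1 nM) beta-lactamase expression are assessed after 16 hr using a fluorescent FRET substrate incubated 2 hr at room temperature.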

Test [19] concerns the target Thyrotropin-releasing hormone receptor (Homo sapiens) (UniProt P34981). The test is described as follows: qHTS assay to identify small molecule antagonists of the thyrotropin-releasing hormone receptor (TRHR) signaling pathway (AID 1346877; active = well fitted inhibition curve with a large enough effect in the repeat runs, not every such curve was filed as active; also: series mostly up to about 51 µM). The gist of the method: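 TRHR-expressing HEK293 cells loaded with calcium dye for 2 h at 37 C; compounds pre-incubated 5 min at room temperature before TRH challenge at 1 nM final. Intracellular calcium fluorescence read kinetically for 3 min; 15 concentrations in triplicate.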

Test [20] shares this target. The test is described as follows: qHTS assay to identify small molecule agonists of the thyrotropin-releasing hormone receptor (TRHR) signaling pathway (AID 1346891; calls by dose curve; also: series mostly up to about 58 µM). The gist of the method: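 Screening of agonists relied on calcium signalling in HEK293 cells expressing human TRHR: dye loading 2 h at 37 °C preceded compound addition and a 3-min fluorescence time course.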

Chain of Progesterone receptor (Homo sapiens) (P06401 whole entry, looked up): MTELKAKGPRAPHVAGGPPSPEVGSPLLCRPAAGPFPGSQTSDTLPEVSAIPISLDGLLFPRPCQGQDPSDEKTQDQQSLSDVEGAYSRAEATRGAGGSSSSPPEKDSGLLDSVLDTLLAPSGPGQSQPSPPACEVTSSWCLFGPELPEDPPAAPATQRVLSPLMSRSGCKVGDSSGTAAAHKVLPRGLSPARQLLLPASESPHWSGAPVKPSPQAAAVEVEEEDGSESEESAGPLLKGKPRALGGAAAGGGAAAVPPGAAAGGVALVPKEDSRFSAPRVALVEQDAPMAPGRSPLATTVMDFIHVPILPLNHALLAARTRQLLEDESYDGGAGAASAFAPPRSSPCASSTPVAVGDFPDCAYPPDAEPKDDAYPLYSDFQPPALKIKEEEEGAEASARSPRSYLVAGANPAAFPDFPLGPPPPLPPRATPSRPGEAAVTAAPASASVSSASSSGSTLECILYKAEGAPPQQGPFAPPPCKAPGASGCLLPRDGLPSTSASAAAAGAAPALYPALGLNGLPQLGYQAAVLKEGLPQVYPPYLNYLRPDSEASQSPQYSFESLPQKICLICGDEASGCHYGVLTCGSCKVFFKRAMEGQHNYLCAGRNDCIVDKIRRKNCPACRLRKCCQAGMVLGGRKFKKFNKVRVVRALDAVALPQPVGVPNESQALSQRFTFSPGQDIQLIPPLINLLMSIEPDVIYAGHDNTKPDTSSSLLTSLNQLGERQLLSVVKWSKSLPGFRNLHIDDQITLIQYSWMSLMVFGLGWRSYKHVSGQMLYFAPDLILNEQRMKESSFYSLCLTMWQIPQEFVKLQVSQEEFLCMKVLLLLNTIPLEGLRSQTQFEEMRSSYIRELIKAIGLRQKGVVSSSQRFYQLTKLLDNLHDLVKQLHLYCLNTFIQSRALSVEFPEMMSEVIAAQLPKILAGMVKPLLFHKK
Chain of Estrogen receptor (Homo sapiens) (P03372 whole entry, looked up): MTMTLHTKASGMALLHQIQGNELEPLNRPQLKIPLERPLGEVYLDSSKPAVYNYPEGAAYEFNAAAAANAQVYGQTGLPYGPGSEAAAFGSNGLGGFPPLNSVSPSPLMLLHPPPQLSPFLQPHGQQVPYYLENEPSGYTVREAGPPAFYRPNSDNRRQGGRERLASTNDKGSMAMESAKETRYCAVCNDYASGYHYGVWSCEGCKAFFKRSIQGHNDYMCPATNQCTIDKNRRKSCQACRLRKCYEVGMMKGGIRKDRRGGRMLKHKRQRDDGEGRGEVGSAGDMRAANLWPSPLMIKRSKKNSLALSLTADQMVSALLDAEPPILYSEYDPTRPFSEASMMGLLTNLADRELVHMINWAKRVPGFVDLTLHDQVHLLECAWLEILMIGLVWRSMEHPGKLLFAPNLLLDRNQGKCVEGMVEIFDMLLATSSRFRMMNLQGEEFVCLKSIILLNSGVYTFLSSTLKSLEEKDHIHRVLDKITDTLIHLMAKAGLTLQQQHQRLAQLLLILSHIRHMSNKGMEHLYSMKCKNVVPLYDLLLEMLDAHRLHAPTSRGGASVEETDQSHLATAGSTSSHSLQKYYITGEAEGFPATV
Chain of Thyrotropin receptor (Homo sapiens) (P16473 whole entry, looked up): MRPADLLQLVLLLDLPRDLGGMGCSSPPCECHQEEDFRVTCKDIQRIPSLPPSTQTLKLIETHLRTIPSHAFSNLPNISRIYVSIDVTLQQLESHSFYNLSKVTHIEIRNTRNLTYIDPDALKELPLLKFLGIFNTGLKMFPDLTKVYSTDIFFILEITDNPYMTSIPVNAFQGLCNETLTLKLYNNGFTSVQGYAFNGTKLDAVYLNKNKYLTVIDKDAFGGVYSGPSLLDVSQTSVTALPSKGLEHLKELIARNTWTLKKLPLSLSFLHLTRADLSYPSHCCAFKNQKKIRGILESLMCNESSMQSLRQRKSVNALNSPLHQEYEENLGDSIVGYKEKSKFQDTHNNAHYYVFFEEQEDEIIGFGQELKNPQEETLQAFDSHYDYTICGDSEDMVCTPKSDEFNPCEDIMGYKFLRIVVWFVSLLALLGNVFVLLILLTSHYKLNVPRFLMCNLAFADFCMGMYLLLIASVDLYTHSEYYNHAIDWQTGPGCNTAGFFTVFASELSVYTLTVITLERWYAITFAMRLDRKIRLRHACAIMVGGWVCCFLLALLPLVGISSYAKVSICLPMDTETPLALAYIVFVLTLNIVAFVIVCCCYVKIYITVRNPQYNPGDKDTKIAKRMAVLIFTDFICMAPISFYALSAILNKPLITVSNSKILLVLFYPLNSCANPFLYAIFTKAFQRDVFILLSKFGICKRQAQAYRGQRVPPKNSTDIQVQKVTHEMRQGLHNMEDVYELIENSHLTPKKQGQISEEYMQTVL
Chain of Androgen receptor (Homo sapiens) (P10275 whole entry, looked up): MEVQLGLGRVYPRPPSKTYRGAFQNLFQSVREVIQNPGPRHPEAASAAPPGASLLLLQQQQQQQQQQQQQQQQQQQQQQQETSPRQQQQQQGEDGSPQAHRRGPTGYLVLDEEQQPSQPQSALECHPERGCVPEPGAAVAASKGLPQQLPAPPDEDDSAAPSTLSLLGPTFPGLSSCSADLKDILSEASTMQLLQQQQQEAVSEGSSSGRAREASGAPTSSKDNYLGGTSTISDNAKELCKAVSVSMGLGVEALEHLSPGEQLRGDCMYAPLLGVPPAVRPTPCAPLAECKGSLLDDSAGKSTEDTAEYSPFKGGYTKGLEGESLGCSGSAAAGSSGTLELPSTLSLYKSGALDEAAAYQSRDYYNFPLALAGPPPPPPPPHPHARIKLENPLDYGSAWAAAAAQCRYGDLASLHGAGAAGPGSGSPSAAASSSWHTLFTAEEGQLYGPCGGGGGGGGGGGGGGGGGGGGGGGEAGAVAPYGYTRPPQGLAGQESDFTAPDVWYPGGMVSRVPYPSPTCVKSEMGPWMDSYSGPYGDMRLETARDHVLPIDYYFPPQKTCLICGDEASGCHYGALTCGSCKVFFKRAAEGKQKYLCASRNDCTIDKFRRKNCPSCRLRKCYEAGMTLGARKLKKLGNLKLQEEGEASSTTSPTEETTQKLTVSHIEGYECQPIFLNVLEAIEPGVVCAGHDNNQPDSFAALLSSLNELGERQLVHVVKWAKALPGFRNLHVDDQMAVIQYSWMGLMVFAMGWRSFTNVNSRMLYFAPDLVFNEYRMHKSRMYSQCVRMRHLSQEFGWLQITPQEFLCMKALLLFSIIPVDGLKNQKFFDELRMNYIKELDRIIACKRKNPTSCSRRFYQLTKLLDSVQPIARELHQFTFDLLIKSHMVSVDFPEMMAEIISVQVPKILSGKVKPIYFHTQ
Chain of Estrogen receptor beta (Homo sapiens) (Q92731 whole entry, looked up): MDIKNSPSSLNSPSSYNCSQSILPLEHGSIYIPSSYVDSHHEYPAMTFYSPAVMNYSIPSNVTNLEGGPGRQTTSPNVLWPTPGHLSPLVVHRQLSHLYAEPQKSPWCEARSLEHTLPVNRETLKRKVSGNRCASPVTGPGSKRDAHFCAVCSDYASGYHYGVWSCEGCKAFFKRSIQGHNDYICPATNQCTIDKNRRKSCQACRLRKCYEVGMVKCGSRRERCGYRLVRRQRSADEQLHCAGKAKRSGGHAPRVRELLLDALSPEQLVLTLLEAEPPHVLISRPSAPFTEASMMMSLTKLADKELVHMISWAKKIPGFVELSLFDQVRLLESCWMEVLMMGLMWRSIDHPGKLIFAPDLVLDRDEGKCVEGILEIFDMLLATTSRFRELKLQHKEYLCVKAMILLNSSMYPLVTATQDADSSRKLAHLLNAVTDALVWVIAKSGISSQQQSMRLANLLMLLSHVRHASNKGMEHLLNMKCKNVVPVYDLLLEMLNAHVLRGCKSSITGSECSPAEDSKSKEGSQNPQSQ
Chain of Thyrotropin-releasing hormone receptor (Homo sapiens) (P34981 whole entry, looked up): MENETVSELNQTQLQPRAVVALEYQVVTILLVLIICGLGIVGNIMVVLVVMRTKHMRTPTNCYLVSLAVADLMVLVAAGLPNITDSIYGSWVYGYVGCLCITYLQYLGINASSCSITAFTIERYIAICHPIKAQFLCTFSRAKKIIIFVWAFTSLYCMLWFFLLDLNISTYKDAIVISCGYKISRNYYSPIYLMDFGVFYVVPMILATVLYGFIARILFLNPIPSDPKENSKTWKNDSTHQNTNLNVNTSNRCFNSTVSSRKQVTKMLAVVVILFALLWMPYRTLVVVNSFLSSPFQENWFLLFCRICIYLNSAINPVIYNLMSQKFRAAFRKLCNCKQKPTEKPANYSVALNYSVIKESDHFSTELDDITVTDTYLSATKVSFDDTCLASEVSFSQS

For `Clc1cc(Cl)c(-c2c(Cl)c(Cl)cc(Cl)c2Cl)cc1Cl`, the Potency entry in [1], in test [2], in test [3], in [4], in [5] and in test [6] was “inactive” each time. The Potency entry in test [8], in test [10], in [11], in test [12], in [13] and in [14] was “inactive” throughout. For the same compound, in [15], the Potency entry is “inactive”. Also, the call in test [7] and in test [9] was inactive.

Regarding `COCC(=O)O[C@]1(CCN(C)CCCc2nc3ccccc3[nH]2)CCc2cc(F)ccc2[C@@H]1C(C)C`, the Potency entry in test [1], in test [5], in test [16], in test [17], in [14] and in test [19] was “inactive” in each case. For the same compound, the Potency result in [20] is “inactive”. For the same compound, the Potency in [2] is 11.9 µM (active); in test [3] it was 23.7 µM (active); in test [4] it was 21.1 µM (active); in test [6], 18.8 µM (active); in test [18], 26.6 µM (active); in test [10], 26.6 µM (active). Also, the Potency in [11] was 21.1 µM (active); in test [15] it was 23.7 µM (active). Further, in test [7], the call was inactive.

Turning to `Cc1ccc2ccc3cccc4ccc1c2c34`, the Potency entry in [1], in test [2], in test [3], in test [6], in [16] and in test [8] was “inactive” throughout. Moreover, the Potency result in test [17], in test [12], in test [13], in test [14], in test [19] and in [20] was “inactive” in each case. The Potency entry in [15] was “inactive”. Also, the Potency in test [4] is 24.3 µM (active); in [11], 27.3 µM (active). For the same compound, the compound was called inactive in test [7].

Take `CC1CCCCC1`: the Potency result in [1], in test [2], in test [3], in test [4], in [5] and in test [6] was “inactive” throughout. For the same compound, the Potency result in test [16], in test [17], in [18], in test [10], in test [11] and in [13] was “inactive” each time. Moreover, the Potency result in [14] and in test [15] was “inactive” throughout. Moreover, the compound was classed as inactive in [7].

Turning to `C=CC(C)(CCC=C(C)C)OC(=O)/C=C/c1ccccc1` (stereo not given), the Potency entry in [1], in test [2], in test [3], in test [4], in [5] and in [6] was “inactive” throughout. Also, the Potency entry in test [16], in [17], in test [10], in [11], in [12] and in test [13] was “inactive” throughout. For the same compound, the Potency result in test [14], in test [19], in test [20] and in test [15] was “inactive” throughout. Further, the result in test [7] and in [9] was inactive.

Take `CCC(C)(C)c1cc(O)c(C(C)(C)CC)cc1O`: the Potency result in test [1], in test [5], in test [6], in [16], in test [17] and in test [18] was “inactive” each time. The Potency result in [10], in test [12], in test [20] and in test [15] was “inactive” throughout. For the same compound, the Potency was 48.6 µM (active) in test [2], 61.1 µM (active) in test [3] and 61.1 µM (active) in test [4]. Also, the outcome in test [7] and in test [9] was inactive.

For `C=CC(=O)OCCN(CC)CC`, the Potency entry in [1], in test [2], in [3], in [4], in [6] and in [16] was “inactive” each time. The Potency result in test [8], in test [18], in test [10], in test [11], in [12] and in [13] was “inactive” throughout. In addition, the Potency entry in test [14] and in test [15] was “inactive” throughout. Further, the result in test [7] was inactive.

The record behind these values is PubChem BioAssay (Tox21).
